# Sampled rows, rich in hits. Any-hit rate of the full collection: about 1.3%.
# rTrxR1 inhibitor: rat TrxR1 inhibition. O89049. recombinant rTrxR1, NADPH fluorescence consumption, selenite substrate. Potency, µM (titrated, usually from 114 µM), inactives show at the highest dose activity change, negative = inhibition, actives largely listed as inhibitors. 1% of 390,000 active. AID 588453; further: nearly all actives have a fitted effect of over 65% in size
# Target sequence (O89049 whole entry, looked up): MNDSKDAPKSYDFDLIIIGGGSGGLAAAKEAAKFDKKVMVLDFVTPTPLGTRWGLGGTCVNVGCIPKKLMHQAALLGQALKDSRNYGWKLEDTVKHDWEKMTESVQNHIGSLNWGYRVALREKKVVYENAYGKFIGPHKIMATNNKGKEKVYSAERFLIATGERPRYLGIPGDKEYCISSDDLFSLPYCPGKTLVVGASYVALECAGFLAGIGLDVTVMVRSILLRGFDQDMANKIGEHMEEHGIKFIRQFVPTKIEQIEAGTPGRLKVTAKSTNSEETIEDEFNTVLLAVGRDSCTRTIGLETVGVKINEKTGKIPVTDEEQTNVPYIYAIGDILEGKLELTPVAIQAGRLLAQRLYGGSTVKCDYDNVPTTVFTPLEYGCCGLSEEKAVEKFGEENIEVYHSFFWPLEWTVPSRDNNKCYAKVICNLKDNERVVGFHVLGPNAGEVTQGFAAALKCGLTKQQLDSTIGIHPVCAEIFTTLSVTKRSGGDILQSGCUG
#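 Rat TrxR1 (90 nM in the dispensed reagent) was pre-reduced with 400 uM NADPH for 5 min at room temperature, then incubated with compound for 15 min. After 400 uM selenite was added, NADPH fluorescence (Ex 340/Em 450 nm) was followed for 8 min.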
# TrxR1 substrate: rat thioredoxin reductase 1 substrate activity | 0.01% of 390,000 active | Potency, µM (series often up to 114 µM), without a hit: top-dose activity change, negative = substrate turnover | purified TrxR1 substrate turnover, NADPH consumption readout; further: nearly all actives have a fitted effect of over 50% in size
#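 Rat TrxR1, dispensed at 90 nM, was prereduced with 400 uM NADPH (final) for 5 min at ~22 deg C, then incubated with compound 15 min before 400 uM selenite. A first-read NADPH fluorescence drop versus no-compound background flagged substrates.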
# PKM2 activator: PKM2 (human) enzyme activation; P14618; purified PKM2, Kinase-Glo ATP luminescence, activation; response scale: 0% is enzyme alone, no compound; Potency, µM (highest dose often 57.5 µM), for the others: at the highest dose activation, most hits filed as activators; 0.34% of 260,000 active; further: nearly all actives have a fitted effect of over 55% in size
#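 hPK-M2, >95% pure; 0.1 mM ADP / 0.5 mM PEP final; imidazole pH7.2 buffer w/ 7 mM MgCl2, 50 mM KCl; 1 h RT; Kinase-Glo lum. Intermediate enzyme activity for dual inhibitor/activator qHTS.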
# GALK inh: blocks human galactokinase activity; Purified GALK, Kinase-Glo residual ATP luminescence; Potency, µM (top dose mostly 57.5 µM), inactives show at the highest dose activity change, negative = inhibition, actives largely listed as inhibitors; P51570; AID 1868; 0.007% of 270,000 active
#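 ATP-depletion format; final 35 uM ATP, 100 uM D-galactose, 5 nM enzyme; pH 8.0 HEPES/Mg2+ buffer; 60 min RT; luminescence read 10 min after detection reagent.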
# IDH1 R132H inh: inhibitors of human mutant IDH1 R132H; O75874; IDH1-R132H enzyme, NADPH consumption, diaphorase/resazurin fluorescence; Potency, µM (series often up to 76.6 µM), inactives show top-dose activity change, negative = inhibition, hits mostly inhibitors; 0.093% of 390,000 active; AID 602179; further: nearly all actives have a fitted effect of over 65% in size
#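 IDH1-R132H (0.5 ug/mL dispensed) in pH 7.5 Tris buffer was preincubated 30 min with compound, then given a substrate mix of 0.016 mM NADPH and 2 mM alpha-KG for 80 min at room temperature; remaining NADPH was read by diaphorase/resazurin fluorescence.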
# Anesthetic bind: binds horse apoferritin like a general anesthetic; P02791; apoferritin/1-aminoanthracene competitive binding, fluorescence; Potency, µM (top dose mostly 77.5 µM), for the others: at the top dose activity change, negative = displacement, hits mostly inhibitors; 0.074% of 350,000 active; AID 485281; further: nearly all actives have a fitted effect of over 20% in size
# Target sequence (P02791 2-175 limits assumed): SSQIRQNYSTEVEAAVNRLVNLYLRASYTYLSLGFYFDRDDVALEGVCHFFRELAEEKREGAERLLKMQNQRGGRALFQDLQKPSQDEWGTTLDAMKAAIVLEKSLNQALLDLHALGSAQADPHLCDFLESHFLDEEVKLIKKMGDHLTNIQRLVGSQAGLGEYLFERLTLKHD
#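 Read-out: endpoint 1-AMA fluorescence, excitation 380 nm and emission 535 nm, after compounds sit 10 min at room temperature with 10 uM horse-spleen apoferritin in 50% saturated 1-AMA/PBS. Values come from four-parameter Hill fits.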
# * marks the source's active call; other numbers are inactive results; ? = inconclusive; . = no result shown; [ ] = dose if it differs, or a comment. The call rests on the fitted dose curve; in most records, active means well fitted curve in the direction sought with a large enough effect; inconclusive means small, poorly fitted or top-dose-only effect, or another doubt; inactive means no such curve, though single readings can be large; an effect the other way counts as inactive or inconclusive. On the % scale 0 is the no-effect control and ±100 the full control effect; potency means the concentration at half of the fitted maximal effect.
SMILES,rTrxR1 inhibitor,TrxR1 substrate,PKM2 activator,GALK inh,IDH1 R132H inh,Anesthetic bind
CC1CCCN(C(=O)COc2ccc(Nc3ccccc3)cc2)C1 (configuration not stated),17%[57.1 µM],-18%[57.1 µM],-2%,-2%,6%,18µM*
CC(C)c1ccc(C(=O)C[N+]2(C)CCOCC2)cc1,24%,15%,.,.,.,.
CN1CCN(c2cc(=O)n(Cc3ccc(F)cc3)c(=O)[nH]2)CC1,14µM*,1%[57.1 µM],1%,1%,9%,-5%
O=C(NC(NNc1ccc([N+](=O)[O-])cc1)(C(F)(F)F)C(F)(F)F)c1ccc(F)cc1,28µM*,-25%,?,1%,-1%,?
C/C=C1\COC(C(=O)NCc2ccccn2)(C(F)(F)F)C=C1C=C(C)C (configuration not stated),4µM*,9%,.,.,.,-10%
Cc1ccc(C(=O)O)cc1NC(=S)NC(=O)c1ccc(-c2ccccc2)cc1,40µM*,1%,-1%,-1%,-2%,-20%
NC(=O)c1ccc(NC(=O)CSc2nnc(C3CCCCC3)n2N)cc1,-7%,-7%,-1%,7%,-9%,-2%
CCOc1ccc(-c2c(C)nn3c(C)c(C(=O)NC(C)c4ccccc4)cnc23)cc1OCC (configuration not stated),11%[57.1 µM],-2%[57.1 µM],.,.,.,-9%
Cc1ccccc1CN1[C@H](C)[C@H](c2ccccc2)OCCS1(=O)=O,27%,6%,.,.,.,.
O=C(CCS(=O)(=O)c1ccccc1)N1CCN(c2cccc(C(F)(F)F)c2)CC1,79µM*,-2%,-4%,-7%,2%,8%
COc1coc(C(O)C[N+](=O)[O-])cc1=O (configuration not stated),50µM*,5%,-2%,.,0%,-1%
O=C(N/N=C/c1ccc([N+](=O)[O-])s1)c1ccccc1Br,20µM*,-2%,0%,-5%,0%,?
O=C1C=C(NCc2ccccc2)c2ccccc2C1=O,?,16µM*,1%,?,21%,-1%
Cn1nc(-c2ccncc2)nc2c(=O)n(C)c(=O)nc1-2,20µM*,20µM*,.,.,.,.
COc1ccc(CNC(=O)C(c2ccc(C)o2)N(Cc2cccs2)C(=O)Cc2cccs2)cc1 (configuration not stated),?,-5%,10µM*,-2%,5%,-5%
CCN1CCN(C2=C(NS(=O)(=O)c3ccc(C)cc3)C(=O)c3ccccc3C2=O)CC1,79µM*,-2%,.,1%,7%,-19%
O=C(CCl)N1c2ccccc2SCC1c1ccccc1 (configuration not stated),1.3µM*,7%,-1%,1%,0%,-8%
CCc1ccc(NC(=O)N2CCN(Cc3nc4ccc(C)cc4o3)CC2)cc1,13%[57.1 µM],2%[57.1 µM],.,.,7%,-1%
O=C(NCc1cccnc1)/C(=C/c1ccc(-c2ccc(Cl)cc2)o1)S(=O)(=O)c1ccccc1,5µM*,-2%,16%,-5%,1%,-18%
O=C1NC(=S)S/C1=C\C=C\c1ccc([N+](=O)[O-])o1,10µM*,-23%,-11%,2%,8%,-20%
COc1cc(/C=C2\SC(=Nc3ccccc3)N(CCc3c[nH]c4ccccc34)C2=O)ccc1OC(C)C(=O)O (configuration not stated),-24%,-18%,0%,-5%,?,-6%
Cc1ccc(C)c(NC(=O)CCN2C(=O)c3ccccc3Sc3ncccc32)c1,50µM*,5%,.,.,-4%,-3%
Cc1cnc2c3c(cc(Cl)c2c1)-c1ccccc1S(=O)(=O)N3,32µM*,8%,.,.,.,.
Cc1ccc(S(=O)(=O)c2nnn(-c3ccc(F)c(Cl)c3)c2N)cc1,9%[57.1 µM],-1%[57.1 µM],.,.,-13%,-5%
O=C(O)C1CC(=O)N(Cc2ccccc2)C1 (configuration not stated),11%,5%,-6%,2%,2%,-7%
SMILES,rTrxR1 inhibitor,TrxR1 substrate,PKM2 activator,GALK inh,IDH1 R132H inh,Anesthetic bind
Cc1ccc2cc(CN(C(=O)c3ccco3)c3ccccc3C)c(=O)[nH]c2c1,?,16%[57.1 µM],9%,5%,1%,-24%
O=C1N(Cc2ccccc2)CC2(Br)COCOC12O (configuration not stated),2.2µM*,8%[11.4 µM],.,.,6%,.
COC(=O)c1ccccc1NC(=O)c1noc2c1CSc1ccccc1-2,14µM*,-4%,.,.,0%,-9%
Cc1ccc2nc(Cl)c3nnnn3c2c1,8.9µM*,3%,1%,6%,0%,-3%
O=C(C[N+]12CCCc3cccc(c31)CCC2)c1ccccc1,?,-3%,.,.,.,.
Cc1ccc(-n2ncc(Br)c(Br)c2=O)cc1,10µM*,3%,7%,-5%,0%,-18%
Cn1ncc(Cl)c1C(=O)N1CCC(Cc2ccccc2)CC1,5%,-7%,22µM*,-7%,-10%,-11%
O=C(Nc1ccc([N+](=O)[O-])cc1)c1ccc(S(=O)(=O)N2CCCC2)cc1,10%,-4%,.,5%,0%,4%
COc1ccc(S(=O)(=O)NCCc2sc(-c3cccc(F)c3)nc2C)cc1,12%[57.1 µM],5%[57.1 µM],.,.,3%,-10%
Fc1ccc(-c2noc3ncnc(NCC4CCN(Cc5ccc(Cl)cc5)CC4)c23)cc1,14%,0%,.,.,11%,?
O=C(CC(Nc1ccc(F)cc1)C(=O)OCC(=O)c1cccs1)c1ccccc1 (configuration not stated),25µM*,-1%,?,2%,2%,3%
CCOC(=O)NC1(NCc2ccccc2)Oc2ccccc2O1,32µM*,2%[57.1 µM],15%,-3%,-5%,-11%
O=C(Nc1ccc(Cl)cc1)c1cc2c(-c3ccccc3)nn(-c3ccccc3)c2s1,37%,25%,.,.,0%,4%
COc1ccc(C(=O)NC(=S)SCC(=O)O)cc1,-10%,10%,-3%,-1%,0%,1%
CCOC(=O)COc1ccc(Br)cc1/C=C1\SC(N)=NC1=O,10%,9%[2.29 µM],3%[11.5 µM],7%,-8%,-8%
COC(=O)C[C@H]1c2ccccc2S(=O)(=O)N1c1ccc(N(C)C)cc1,-14%,0%,.,.,.,.
CS(=O)(=O)c1ccc(Sc2nc3ccccc3[nH]2)c([N+](=O)[O-])c1,-29%,-7%,3%,-3%,0%,-6%
Cc1cccc(N(C(=O)CCC(=O)Nc2cc(C)on2)C(C(=O)NC2CCCC2)c2cccnc2)c1 (configuration not stated),29%[57.1 µM],-12%[57.1 µM],.,1%,-26%,-8%
COCCNC(=O)CS(=O)Cc1nc(-c2ccccc2C)oc1C (configuration not stated),16µM*,7%,3%,2%,1%,-1%

# Screening results: PubChem BioAssay, National Center for Advancing Translational Sciences (NCATS)
